Most compounds without a hit are left out; they make up all but 11% or so of the library.
Tau fibril FP = qHTS for Inhibitors of Tau Fibril Formation, Fluorescence Polarization | Potency, µM (series often up to 57.7 µM), inactives show at the top dose activity, negative = inhibition, most hits filed as inhibitors | K18 P301L tau heparin fibrillization, Alexa594 FP, 6 h | Microtubule-associated protein tau (Homo sapiens), P10636 | 280,000 tested, 0.39% active; further: potency means the concentration at half of the fitted maximal effect; nearly all actives have a fitted effect of over 55% in size
Target sequence (P10636 561-689 P618L limits assumed): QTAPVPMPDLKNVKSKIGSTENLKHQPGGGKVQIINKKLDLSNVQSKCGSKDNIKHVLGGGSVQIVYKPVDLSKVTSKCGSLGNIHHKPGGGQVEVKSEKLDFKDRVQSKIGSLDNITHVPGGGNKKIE
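K18 P301L tau (15 uM unlabeled/0.24 uM Alexa 594-labeled, final) + compound + heparin 20 uM final; 100 mM NaOAc pH 7; 6 hr 37 C; ThT 30 uM final added, 1 hr RT; FP ex 555/em 632 nm.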
FBPA coupling cs = qHTS Assay for Inhibitors of Fructose-1,6-bisphosphate Aldolase from Giardia Lamblia: Coupling assay counterscreen; activity change, negative = inhibition, % at 58.2 µM, hits read low; coupling enzyme system counterscreen, AmpLite Red fluorescence; 290,000 tested, 0.67% active; in the data active means activity change below about -30%
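Counterscreen lacking aldolase: glyceraldehyde-3-phosphate coupling-enzyme reagent preincubated 10 min at RT with compound (at 57.5 uM final), then substrate/coupling system with AmpLite Red added; fluorescence read at 525/598 nm after 20 min RT.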
G9a block = qHTS Assay for Inhibitors of Histone Lysine Methyltransferase G9a. 350,000 tested, 8.8% active. G9a H3K9 monomethylation, AlphaScreen, 2 h. Potency, µM (titrated, usually from 102 µM), inactives show top-dose activity, negative = inhibition, most hits filed as inhibitors. Histone-lysine N-methyltransferase EHMT2 (Homo sapiens), Q96KQ7; further: potency means the concentration at half of the fitted maximal effect; nearly all actives have a fitted effect of over 75% in size
Target sequence (Q96KQ7 913-1193 limits assumed): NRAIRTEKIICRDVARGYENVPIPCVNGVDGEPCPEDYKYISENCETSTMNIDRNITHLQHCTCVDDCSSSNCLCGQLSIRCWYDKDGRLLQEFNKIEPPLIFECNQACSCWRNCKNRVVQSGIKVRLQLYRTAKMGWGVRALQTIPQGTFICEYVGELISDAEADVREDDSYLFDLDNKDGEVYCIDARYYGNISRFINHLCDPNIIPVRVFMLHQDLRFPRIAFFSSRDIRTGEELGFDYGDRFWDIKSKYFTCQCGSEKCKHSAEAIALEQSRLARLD
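G9a (20 nM) preincubated 15 min RT with compounds, then 500 nM biotinylated H3K9 peptide and 20 uM SAM added; 2 h RT reaction. Monomethyl-H3K9 product detected by AlphaScreen with anti-H3K9me1 antibody, streptavidin donor and anti-rabbit IgG acceptor beads.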
Tau ThT inhib = qHTS for Inhibitors of Tau Fibril Formation, Thioflavin T Binding; recombinant tau K18 P301L, heparin-induced fibrillization, ThT fluorescence; Microtubule-associated protein tau (Homo sapiens), P10636; 270,000 tested, 2.1% active; Potency, µM (top dose mostly 57.4 µM), without a hit: at the highest dose activity, negative = inhibition, usual class: inhibitors; further: potency means the concentration at half of the fitted maximal effect; nearly all actives have a fitted effect of over 55% in size
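Heparin-induced fibrillization of the P301L-mutant K18 repeat-domain fragment of human tau was followed by ThT binding in quantitative high-throughput format.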
Sfp inh = qHTS Assay for Inhibitors of Bacillus subtilis Sfp phosphopantetheinyl transferase (PPTase); Biochemical Sfp PPTase activity, qHTS; 310,000 tested, 3.5% active; Potency, µM, inactives show largest response in the series, negative = inhibition, most hits filed as inhibitors; 4'-phosphopantetheinyl transferase ffp (Bacillus subtilis), Q9F4F7;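 further: the enzyme is Sfp with the accession as filed and its product quenches rhodamine fluorescence; potency means the concentration at half of the fitted maximal effect; 0% = enzyme reaction without inhibitor and -100% = no enzyme wells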
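Buffer: 50 mM Hepes-Na pH 7.6, 10 mM MgCl2, 0.01% Nonidet P-40, 0.01% BSA. Enzyme 15 nM, pre-exposed to compound 15 min; substrates then added and fluorescence change tracked over 30 min.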
Tau fluor counter = Counterscreen qHTS for Inhibitors of Tau Fibril Formation, Fluorescence Polarization | Potency, µM (series often up to 57.7 µM), without a hit: at the top dose activity change, negative = decrease | 280,000 tested, 0.93% active | tau K18 P301L Alexa594 fluorescence, heparin fibrillization; further: potency means the concentration at half of the fitted maximal effect; nearly all actives have a fitted effect of over 55% in size
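Human tau K18 P301L (15 uM unlabeled, 0.24 uM Alexa 594-labeled) in 100 mM sodium acetate pH 7 with 20 uM heparin, 6 hr at 37 C. ThT 30 uM added, 1 hr ambient; Alexa 594 FP and total fluorescence read at 555/632 nm.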
Active calls of the source: *; ? = inconclusive; / = not tested or not shown; ! = not active in a repeat; [ ] = dose if it differs, or a comment. Unless noted, the call rests on the fitted dose curve; in most records, active means well fitted curve in the direction sought with a large enough effect; inconclusive means small, poorly fitted or top-dose-only effect, or another doubt; inactive means no such curve, though single readings can be large; an effect the other way counts as inactive or inconclusive. Unless noted, on the % scale 0 is the no-effect control and ±100 the full control effect.

SMILES | Tau fibril FP | FBPA coupling cs | G9a block | Tau ThT inhib | Sfp inh | Tau fluor counter
O=C(Cc1cccs1)Nc1nnc(CCc2ccccc2)s1 | 2.9% | -1.8 | -7.7%[12.7 µM] | -5.6% | -2.7% | -7.9%
Cc1ccc(/C=N/N2CCN(Cc3ccccc3)CC2)o1 | -2.5% | -1.7 | 20µM* | ? | -25.3% | -7.4%
COc1ccc2c(n1)Sc1nc3ccccc3nc1N2 | 5.8% | -1.6 | 15.3% | 1µM* | -8.6% | 3.98µM*[quencher]
COc1ccc(Cl)cc1NC(=S)NCc1ccccn1 | -1.2% | -2.3 | 20µM* | -12.2% | ? | -11.7%
COc1cccc(CN2CCN(c3ncccn3)CC2)c1OC | / | -1.5 | ? | / | -20.4% | /
CCCCCCCC(=O)N1c2ccccc2NC(=O)C1CC(=O)Nc1ccc(C(=O)O)cc1 (centres undefined) | 2.3% | 6.3 | -9.0% | -7.4% | 7.9% | -7.9%
Cc1cc(C)c2nc(N(CCCN(C)C)C(=O)c3ccc4c(c3)CCCC4)sc2c1 | / | / | 39.8µM* | / | / | /
CCOC(=O)C1(C)/C(=N/Nc2ccccc2)C(=O)C(=O)N1c1ccccc1 (centres undefined) | -7.3% | 1.7 | 8.91µM* | 17.8µM* | 13.6% | -28.0%
Cc1cc(C)cc(N2C(=O)CC(Sc3ccccc3C(=O)O)C2=O)c1 (centres undefined) | 6.7% | 7.0 | ? | ? | 56.2µM* | -0.7%
Cc1ccc(C(=O)N/N=C/c2ccc(-c3ccccc3[N+](=O)[O-])o2)cn1 | 5.7% | -61.4* | -25.6%[59 µM] | 6.6% | ? | 4.1%
COc1ccc(N(C)C(=O)c2cc3c(s2)-c2c(C)cccc2OC3)c(OC)c1 | 10.2% | -4.2 | -27.7%[59 µM] | ? | ? | -14.3%
O=C(c1ccc2ccccc2n1)N1CCN(c2ccccc2O)CC1 | 8.5% | -6.2 | 44.7µM* | -3.1% | -8.7% | -9.0%
Cc1cccc(C)c1NC(=O)/C(C#N)=C/c1ccc(-c2ccc(C(=O)O)cc2)o1 | / | 2.2 | 44.7µM* | / | 4.0% | /
CN(C)S(=O)(=O)c1cccc(-c2csc(=Nc3ccccc3)n2CCCN2CCOCC2)c1 | 5.7% | -0.4 | 50.1µM* | -11.2% | -2.3% | -17.4%
CN1CCN(c2ccccc2NC(=O)c2ccc(-c3ccc(Cl)c(Cl)c3)o2)CC1 | / | / | 49.0% | / | 7.3% | /
CCn1c2ccccc2c2cc(NC(=O)COC(=O)c3cc(S(N)(=O)=O)c(Cl)cc3Cl)ccc21 | 6.5% | 1.8 | ? | ? | -9.8% | 8.91µM*[quencher]
CCc1c(C)nc2nncn2c1Nc1cccc(C)c1 | 3.7% | / | -22.5%[59 µM] | 7.9% | / | 7.2%
CCc1ccc(OCC(=O)N/N=C(\C)c2ccc3c(c2)OCCO3)cc1 | 10.8% | 1.0 | 19.8% | ? | 56.2µM* | -9.8%
CC(=O)c1nnn(-c2ccc([N+](=O)[O-])cc2C)c1C | 6.0% | 1.4 | -36.7% | -4.6% | 7.3% | -5.3%
Cc1ccc(OCCSc2nc3ccc(NC(=O)c4cccs4)cc3s2)cc1 | ? | / | -12.8%[59 µM] | ? | / | ?
CCOCCCNC1=C(Cl)C(=O)c2ccccc2C1=O | ? | -24.2 | / | 15.8µM* | 44.7µM* | ?
CC(=O)Nc1ccc(S(=O)(=O)Oc2ccc3c(c2)C(C)=CC(C)(C)N3)cc1 | ? | -3.9 | ? | ? | -3.1% | 14.1µM*[quencher]
Cn1c(-c2ccc(F)cc2)cnc1NCc1cccc(F)c1 | -2.8% | / | 0.0%[0.0925 µM] | -10.3% | ? | -9.6%
CCOC(=O)C1=C(c2ccccc2)OC(N)=C(C#N)C1c1cccs1 (centres undefined) | -10.0% | -4.6 | ? | -0.2% | ? | -12.0%
Cc1ccc(N/C=C(\C2OC(=O)c3ccccc32)[N+](=O)[O-])c(C)c1 (centres undefined) | -8.9% | -4.9 | ? | ? | -5.1% | -10.5%
NC(=O)c1cccc([N+](=O)[O-])c1 | / | / | -0.4%[0.501 µM] | / | / | /

Screens: PubChem BioAssay, National Center for Advancing Translational Sciences (NCATS)
